Compound activity from PubChem BioAssay.
An excerpt weighted towards active compounds, which were near 4.7% of everything screened.
D1 antagonist – Antagonist of Human D 1 Dopamine Receptor: qHTS | D(1A) dopamine receptor (Homo sapiens), P21728 | HEK293 TREx D1 cells, calcium flux, dopamine EC80; stronger effect = lower value | activity change, negative = inhibition, % at 10 µM | 360,000 tested, 3.2% active; in the data active = activity change below about -30%; note: % is set by controls: 0 for no effect and ±100 for the full control effect
Target sequence (P21728 whole entry, looked up): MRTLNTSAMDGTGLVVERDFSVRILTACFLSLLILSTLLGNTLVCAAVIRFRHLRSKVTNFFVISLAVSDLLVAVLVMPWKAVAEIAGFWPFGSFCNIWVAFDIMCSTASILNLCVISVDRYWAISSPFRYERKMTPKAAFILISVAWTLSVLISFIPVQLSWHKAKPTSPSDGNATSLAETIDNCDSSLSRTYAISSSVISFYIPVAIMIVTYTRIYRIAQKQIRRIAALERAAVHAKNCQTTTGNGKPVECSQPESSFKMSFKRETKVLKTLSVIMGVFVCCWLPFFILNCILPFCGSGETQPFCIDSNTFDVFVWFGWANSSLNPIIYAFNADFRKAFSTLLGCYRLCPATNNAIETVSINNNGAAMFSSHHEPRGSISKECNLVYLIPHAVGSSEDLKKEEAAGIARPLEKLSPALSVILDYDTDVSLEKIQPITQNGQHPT
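Compound effects on dopamine-evoked calcium signalling were measured in tetracycline-induced HEK293 Trex D1 cells. Dopamine at EC80 followed a 180 s compound pre-read, and fluorescence was tracked kinetically for 180 s more.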
D1 ag – Allosteric Agonists of the Human D1 Dopamine Receptor: qHTS; D(1A) dopamine receptor (Homo sapiens), P21728; HEK293 T-REx D1 cells, calcium flux, agonist mode; activation, % at 2 µM; 360,000 tested, 1% active; AID 504660, 2011; note: 0% is about no effect
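Agonism was scored from calcium flux recorded over 180 s (1 read/s) after pintool compound addition, following a 10-cycle baseline. Cells were inducible force-coupled HEK293 TREx D1, plated overnight at 30 C and loaded with no-wash calcium dye.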
TRHR PAM – qHTS for Small Molecule Agonists and Allosteric Enhancers of Human TRH Receptor: Primary Screen for Enhancers; Thyrotropin-releasing hormone receptor (Homo sapiens), P34981; TRHR cells, fluo-8 calcium fluorescence, EC20 TRH enhancement; enhancement, % at 2 µM; 360,000 tested, 0.66% active; AID 493056, 2011; in the data active = enhancement above about 30%; note: 0% is about no effect
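TRHR-expressing cells loaded with fluo-8 calcium dye were read kinetically (ex 480/em 530) during compound addition, then stimulated with an EC20 of TRH (10 nM final). Enhancement of the Gq-mediated intracellular calcium response was scored.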
D1 potentiator – Potentiators of Human D1 Dopamine Receptor: qHTS; HEK293 TREx D1 cells, calcium flux, dopamine EC20 potentiation; 360,000 tested, 0.036% active; D(1A) dopamine receptor (Homo sapiens), P21728; potentiation, % at 10 µM; AID 504651, 2011; in the data active = potentiation above about 30%; note: 0% is about no effect
TRHR agonist – qHTS for Small Molecule Agonists and Allosteric Enhancers of Human TRH Receptor: Primary Screen for Agonists; Thyrotropin-releasing hormone receptor (Homo sapiens), P34981; TRHR cells, calcium flux fluo-8, FDSS agonist mode; activation, % at 2 µM; 360,000 tested, 0.18% active; note: 0% is about no effect
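Agonist-mode FDSS calcium read (Ex 480/Em 530, 1 s cycles) in 1536-well TRHR cells with fluo-8 dye, after 10-cycle baseline and 23 nL compound addition; TRH at EC20 (10 nM final) added afterwards for the enhancer phase.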
* = called active by the depositor; . = not tested or not shown. Cut-off read from the data, not from the text of the source, unless noted: active = activation above about 30%; inactive = the rest.

SMILES	D1 antagonist	D1 ag	TRHR PAM	D1 potentiator	TRHR agonist
COC(=O)Nc1nnc(/C=C/c2ccccc2)s1	2	2	1	1	0
O=C(NC1CC1)c1sc2ccccc2c1Cl	-2	1	-1	-4	-1
O=C(Nc1nnc(-c2cccs2)o1)c1cccc(C(F)(F)F)c1	-50*	26	7	.	-1
CCCn1cc(S(=O)(=O)c2cccc(Cl)c2)c(=O)c2cc(F)c(N3CCOCC3)cc21	-3	0	7	-2	0
Cc1cc(C)cc(-n2ccnc2SCC(=O)Nc2ccc(C)c(Cl)c2)c1	-40*	3	1	1	0
Cc1cc(C)nc(/N=C(\N)Nc2ccc(OCCC(C)C)cc2)n1	-45*	86*	-20	-6	27
O=C(CCCOc1ccccc1)N1CCc2ccccc2C1	-5	0	0	-2	0
COc1ccc(NC(=O)c2ccc3c(c2)C(=O)N(CC2CCCO2)C3=O)c(OC)c1 (centres undefined)	0	-3	3	1	1
COCCN(Cc1nc2ccccc2c(=O)[nH]1)C(=O)c1cccc(S(=O)(=O)N2CCCC2)c1	-55*	2	2	0	0
C#CCOCCOCCOCCNc1nc(N2CCN(C(=O)CCCCCCCCCCNC(=O)[C@@H](CCC(=O)O)n3cc(CCCCCN)nn3)CC2)nc(N2CCN(C(=O)CCCCCCCCCCNC(=O)[C@H]([C@@H](C)CC)n3cc(CCCCCN)nn3)CC2)n1	54	19	-4	37*	0
NNC(=O)c1cc2sccc2s1	-36*	-1	-16	-6	1
COc1ccc(Cl)cc1NC(=O)N1CCN(C2CCCCC2)CC1	0	3	36*	4	1
O=C(Nc1ccncc1)Nc1cccc(Cl)c1	-23	13	6	-15	1
OCC[C@@H]1C[C@H](O)[C@@H](O)[C@@]2(Cc3ccccc3CO2)O1	-69*	0	25	0	1
Cc1ccc(NC(=O)c2ccc(CSc3nnc(C)s3)cc2)cc1	-10	125*	20	35*	0
COc1ccc(N(C)S(=O)(=O)c2cccc(C(=O)Nc3cccc(C(=O)NC4CC4)c3)c2)cc1	-53*	6	0	-14	0
N#CCc1ccc(NS(=O)(=O)c2ccc(C3CCCCC3)cc2)cc1	-7	28	-2	-6	1
COc1cccc(-n2c(=O)c3c(C)c(C)sc3n(CC(=O)NCCc3ccc(OC)c(OC)c3)c2=O)c1	9	0	-4	1	-2
Cc1ccc(CNC(=O)C2CCN(S(=O)(=O)c3c(C)noc3/C=C/c3ccco3)CC2)cc1	-48*	9	5	-10	0
COc1ccc(-c2cc3ccc(O)c(CN4CCN(CCO)CC4)c3oc2=O)cc1OC	9	2	-3	-1	2
N#C/C(=C\c1ccc(-c2ccc(Cl)c(C(=O)O)c2)o1)c1nc2ccccc2[nH]1	10	14	3	0	26
Fc1ccc(C2CC(c3ccco3)=NN2c2ccccc2)cc1 (centres undefined)	7	4	10	5	0
COC(=O)c1cccc(C23CC4(C2)[C@H](CN(Cc2cccnc2)[C@@H]4c2ccccc2)C3c2ccc(Cl)nc2)c1 (some centres undefined)	36	4	2	3	0
Cc1ccc(C)c(Nc2nnc(-c3ccc(C)c(S(=O)(=O)NCC4CCCO4)c3)c3ccccc23)c1 (centres undefined)	-39*	2	1	0	0
C=CCn1c(SCC(=O)c2[nH]c(C)c(C(=O)OCC)c2C)nc2scc(-c3ccc(OC)c(OC)c3)c2c1=O	-11	3	6	-1	0
SMILES	D1 antagonist	D1 ag	TRHR PAM	D1 potentiator	TRHR agonist
COc1ccc(N2C(=O)CSC23C(=O)N(CC(N)=O)c2ccccc23)cc1 (centres undefined)	6	6	10	2	2
C=COCCNC(=O)Nc1ccc(Cl)c(Cl)c1	-57*	47*	15	-2	-1
Cc1cc(N2CCN(C)CC2)nc2ccc(NC(=O)c3cccnc3Cl)cc12	2	2	-4	30*	0
CCCN(CCC)C(=O)C1CCCN(c2ncnc3onc(-c4ccc(F)cc4)c23)C1 (centres undefined)	8	1	19	-4	0
CCOC(=O)CSc1nc2ccc(NC(=O)c3ccccc3)cc2s1	4	4	-2	0	1
C/C(=N\OC(=O)c1c(-c2ccccc2Cl)noc1C)c1nccs1	-5	1	14	-3	0
Brc1ccc(-c2csc(Nc3nc(-c4ccc(Br)cc4)cs3)n2)cc1	-30*	1	6	-14	-1
CCCNC(=S)N1CCN(C(c2ccccc2)c2ccccc2)CC1	-33*	1	-7	-7	0
CCOC(=O)C1=C(CN2CC(C)CC(C)C2)NC(=O)NC1c1ccc2c(c1)OCO2 (centres undefined)	20	31*	10	-2	0
COc1ccc(CSc2ccc(S(=O)(=O)N3CCCCC3)cn2)cc1F	-42*	6	-4	-3	2
N#Cc1c(C(F)(F)F)cc(-c2cccs2)nc1SCC(=O)Nc1cccc(C(F)(F)F)c1	-5	68*	7	3	26
CCCCn1c(N)c(N(CC(C)C)C(=O)CCCc2cccs2)c(=O)[nH]c1=O	-12	3	-6	19	-1
COc1ccc(C(=O)Nc2cccc(-c3ccc(N4CCOCC4)nn3)c2)cc1	1	3	37*	-2	0
CCOc1ccc(N2C(=O)CN(C)C2=S)cc1	1	1	-1	-2	0
CCCCNC(=O)c1onc(CSc2ccc(F)c(F)c2)c1C(=O)O	18	0	-3	-1	0
O=C(COC(=O)C1CC1)c1c[nH]c2ccccc12	-11	-4	0	1	0
CCN(CC)CCCNC(=O)CCCn1c(=O)[nH]c2ccc(Br)cc2c1=O	-31*	0	4	3	0
O=C(Nc1ccc(F)cc1F)c1cc(S(=O)(=O)N2CCCCC2)c[nH]1	-23	3	4	2	0
COc1cc(CNn2c(C)n[nH]c2=S)cc(Cl)c1OCc1ccc(F)cc1	-1	37*	6	-2	-1
CN1CCN(c2ccc(S(=O)(=O)N3CCCCC3)cc2NC(=O)CCc2ccccc2)CC1	1	33*	-2	.	4
